# PubChem BioAssay (Tox21)
# Values without a mark were called inactive. Where a call stands in place of a potency, no number is given. Calls of active or inactive are those of the source. Calls come from the whole dose curve.
# Target: Muscarinic acetylcholine receptor M1 (Homo sapiens) (UniProt P11229)
# Test: Cholinergic receptor muscarinic 1 (CHRM1) small molecule agonists, cell-based qHTS assay (AID 1963589); note: nearly all actives have a fitted effect of over 35% in size
# Settings: CHRM1-CHO cells, agonist mode, calcium flux fluorescence; series mostly up to 76.8 µM
# Description: National Center for Advancing Translational Sciences [NCATS]
# Division of Preclinical Innovation [DPI]
# U.S. Environmental Protection Agency [EPA]
# National Institutes of Environmental Health Sciences [NIEHS]
# National Toxicology Program [NTP]
# U.S. Food and Drug Administration [FDA]
# The CHRM1 is a muscarinic receptor. This receptor plays a crucial role in learning and memory processes and has long been identified as a promising therapeutic target for the improvement of cognitive decline in Alzheimer's disease (AD). The CHRM1-CHO cell line stably expressing human muscarinic acetylcholine receptor M1 (CHRM1) can be used for screening agonists and antagonists of interactions between CHRM1 and its ligands. The CHRM1-CHO Calcium Flux Assay is a homogeneous fluorescence-based assay for detecting the intracellular calcium level using FDSS kinetic plate reader system.
# CHRM1-CHO cells were dispensed at 1000 cells/3uL/well in 1536-well black-clear bottom plates using a Multidrop Dispenser. After the assay plates were incubated at a 37 C/5% CO2 incubator for 18 h, 3 uL of Dye Loading Buffer was transferred to the assay plate by a Flying Reagent Dispenser. The assay plates were incubated at 37 C for 1h. For agonist mode, 23 nL of compounds dissolved in DMSO, positive controls or DMSO only was transferred to the assay plate by a pin tool. […] Each test compound was measured at 15 concentrations in three independent runs.
# Sequence of Muscarinic acetylcholine receptor M1 (Homo sapiens) (P11229 whole entry, looked up): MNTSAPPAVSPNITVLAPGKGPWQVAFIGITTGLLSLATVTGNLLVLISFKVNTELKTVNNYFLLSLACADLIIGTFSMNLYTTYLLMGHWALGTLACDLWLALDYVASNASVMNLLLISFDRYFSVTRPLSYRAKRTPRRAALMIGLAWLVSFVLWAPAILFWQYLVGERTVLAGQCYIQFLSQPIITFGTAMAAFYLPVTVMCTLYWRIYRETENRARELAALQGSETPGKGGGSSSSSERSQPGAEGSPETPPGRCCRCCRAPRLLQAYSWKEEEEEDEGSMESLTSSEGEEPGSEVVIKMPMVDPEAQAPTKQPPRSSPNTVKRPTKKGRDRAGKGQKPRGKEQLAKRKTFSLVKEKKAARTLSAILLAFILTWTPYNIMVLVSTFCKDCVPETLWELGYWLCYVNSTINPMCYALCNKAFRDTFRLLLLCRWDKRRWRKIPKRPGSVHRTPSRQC
Structure (SMILES),Potency,activation
COc1ccccc1C=O,inactive,–
Cc1ccc(C(=O)O)cc1,inactive,–
Cc1ccc(Nc2ccc(O)c3c2C(=O)c2ccccc2C3=O)cc1,inactive,–
C=C(C)C(=O)OCCOP(=O)(O)O,inactive,–
C=CC(C)(CCC=C(C)C)OC(=O)CC (stereo not given),inactive,–
C[N+](C)(C)CC(O)CCl (stereo not given),inactive,–
CCCCCCCC/C=C\CCCCCCCC(=O)OCCCC,–,-0.0084% [at 15.8 µM]
OCCOCCOCCOCCOCCO,inactive,–
CC(C)(C)CC(C)(C)c1ccc(Nc2ccc(C(C)(C)CC(C)(C)C)cc2)cc1,–,0.016% [at 6.97 µM]
COS(=O)(=O)O,inactive,–
CC(=O)SC[C@@H](C)C(=O)N1CCC[C@H]1C(=O)N[C@@H](Cc1ccccc1)C(=O)O,inactive,–
O=C1OC(CN2CCOCC2)CN1/N=C/c1ccc([N+](=O)[O-])o1 (stereo not given),inactive,–
CCCCOC(=O)CCS,inactive,–
CCOC(=O)OC(=O)OCC,inactive,–
Cn1sccc1=O,inactive,–
NS(=O)(=O)c1ccc(NC(=O)CCC(=O)O)cc1,inactive,–
CCN(CC)CCNC(=O)c1ccc(NC(C)=O)cc1,inactive,–
CCOC(=O)CN1CCCC1=O,inactive,–
CCCCCc1cccc(=O)o1,inactive,–
CCCCCCCCCOS(=O)(=O)O,inactive,–

Structure (SMILES),Potency,activation
CC/C=C\CCOC(=O)C(C)C,inactive,–
CCOC=C(C(=O)OCC)C(=O)OCC,inactive,–
N[C@@H](Cc1c[nH]c2ccc(O)cc12)C(=O)O,inactive,–
NC[C@H]1O[C@H](O[C@H]2[C@H](O)[C@@H](O[C@H]3O[C@H](CO)[C@@H](O)[C@H](N)[C@H]3O)[C@H](N)C[C@@H]2N)[C@H](N)[C@@H](O)[C@@H]1O,–,-0.129% [at 15.8 µM]
CCOC(C)(C)C,inactive,–
OC1(c2ccc(Cl)cc2)CCNCC1,inactive,–
CCC(O)CO (stereo not given),inactive,–
CCCC[O][Al]([O]CCCC)[O]CCCC,inactive,–
C/C=C/C(=O)CCCC,inactive,–
Cc1ccc(C(C)c2ccc(C)c(C)c2)cc1C,inactive,–
Cl/C(=C\n1cncn1)c1ccc(Cl)cc1Cl,inactive,–
COC(=O)c1ccc2cc(C(=O)OC)ccc2c1,–,0.0556% [at 15.8 µM]
O=[N+]([O-])c1cncn1CCN1CCOCC1,inactive,–
O=CC1CC=CCC1 (stereo not given),inactive,–
CCn1c2ccccc2c2ccccc21,inactive,–
C#CC(O)CCC (stereo not given),inactive,–
O=C(O)c1cc2ccccc2cc1O,inactive,–
CCCCC(CC)COP(=O)(O)OCC(CC)CCCC (stereo not given),inactive,–
CCN(CC)c1ccc2c(C)cc(=O)oc2c1,inactive,–
COC(=O)c1ccccc1C(=O)O,inactive,–
